Reference: PubChem BioAssay (NCATS)
Inconclusive results are not listed. Activity calls are given as the source filed them. The call rests on the fitted dose curve; in most records, active means well fitted cell-killing curve with a large enough effect; inconclusive means small, poorly fitted or top-dose-only effect, or effect the other way; inactive means flat fitted curve, though single readings scatter.

How the values were obtained:
Assay in all cases: Primary qHTS to identify gynecologic anti-cancer compounds using libraries of approved drugs and bioactive compounds (AID 1345084); further: nearly all actives have a fitted effect of over 55% in size
Conditions in all cases: Gynecologic cancer cell panel viability, ATPlite luminescence, 48 h; series mostly up to 57.5 µM
OV90 = tested on: OV90
Procedure, shortened: (§1)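 ATP-based viability (ATPlite), 1,000 cells/well, 16 h pre-incubation, 48 h compound at 37 C, 5% CO2, 15 min RT before read.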

PA-1 = tested on: PA-1
Procedure, shortened: as §1

Tov-21-G = tested on: Tov-21-G
Procedure, shortened: as §1

Tov112D = tested on: Tov112D
Procedure, shortened: as §1

Measured: Potency

O=C(c1ccc2nccnc2c1)N1CCCCC1
inactive: all assays above

COC(=O)C(C)C1CCC2(C)C(=O)C=CC(C)(O)C2C1O (stereo not drawn)
inactive: all assays above

C[C@@H]1CC[C@]2(C(=O)O)CC[C@]3(C)C(=CCC4[C@@]5(C)C[C@@H](O)[C@H](O)[C@@](C)(CO)C5CC[C@]43C)C2[C@]1(C)O (stereo partly drawn)
inactive: all assays above

CC/C=C/CC1=C(CCCCC(CCC(=O)O)OC(C)=O)CCC1=O (stereo not drawn)
inactive: all assays above

C=C1C(=O)OC2C1C(O)CC1(C)C(O)CCC(C=O)C21 (stereo not drawn)
inactive: all assays above

C=CC1(C)CC(OC(=O)/C(C)=C\COC(C)=O)C(C(=C)C(=O)O)C(O)C1C(=C)CO (stereo not drawn)
inactive: all assays above

COc1ccc(CN2C(=O)C(=O)c3cc(S(=O)(=O)N4CCC[C@H]4COc4cccnc4)ccc32)cc1
inactive: all assays above

O=C1OCC(c2ccccc2)=C1Cc1ccccc1
inactive: all assays above

CC(Nc1ncnc2nc[nH]c12)c1cc2cccc(Cl)c2c(=O)n1-c1ccccc1 (stereo not drawn)
inactive: all assays above

CCN(Cc1cccnc1)C(=O)CN(c1ccc(OC)nc1)S(=O)(=O)c1ccccc1C
inactive: all assays above

CN(C)CC1CCOC1(c1ccccc1)c1ccccc1 (stereo not drawn)
inactive: all assays above

CC(=O)OC1CC2C3(C)CCC(OC(=O)CC(=O)O)C(C)(C)C3CCC2(C)C2(C)CCC(C3(C)CCC(=O)O3)C12 (stereo not drawn)
inactive: all assays above
